Source: PubChem BioAssay (several laboratories)
FBA Mtb inh = Mtb FBA enzyme inhibitors, primary screen, biochemical, fluorescence, strain H37Rv | Fructose-bisphosphate aldolase (Mycobacterium tuberculosis (strain ATCC 25618 / H37Rv)), … | purified M. tuberculosis FBA, fluorescence read-out | inhibition, % at 1 µM | hit rate 2.3% among 360,000 | AID 588726, 2011;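 further: 0% = vehicle and 100% = reference inhibitor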
Target sequence (P9WQA3 whole entry, looked up): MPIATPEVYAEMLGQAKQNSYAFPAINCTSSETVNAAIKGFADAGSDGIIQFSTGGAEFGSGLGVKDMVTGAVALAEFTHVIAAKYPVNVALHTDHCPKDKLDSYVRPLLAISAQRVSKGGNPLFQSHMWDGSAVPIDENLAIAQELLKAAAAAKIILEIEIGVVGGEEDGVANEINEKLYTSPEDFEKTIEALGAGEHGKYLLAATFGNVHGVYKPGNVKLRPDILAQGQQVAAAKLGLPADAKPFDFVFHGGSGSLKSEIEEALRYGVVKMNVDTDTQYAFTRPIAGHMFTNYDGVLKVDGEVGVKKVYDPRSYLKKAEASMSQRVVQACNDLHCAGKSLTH
BH1578 lux ind = inducers of Vibrio cholerae quorum light production without autoinducers, primary screen, BH1578 luxS cqsA deficient, single point | V. cholerae BH1578 lux reporter, luminescence, 6 h | activation, % at 18.7 µM | hit rate 0.16% among 350,000 | AID 588436, 2011; in the data active means activation mostly above about 9.7%, no sharp cut-off
GDH-TPI counter-1 = GDH-TPI coupling enzyme inhibitors, primary screen, artefact control for M. tuberculosis FBA inhibitor project, biochemical, absorbance, full deck; GDH-TPI coupled enzyme counterscreen, NADH absorbance; inhibition, % at 4.8 µM; hit rate 1.2% among 360,000; AID 588335, 2011; in the data active means inhibition above about 30%;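 further: 0% = DMSO wells and 100% = wells lacking the enzyme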
Mtb BioA inh = M. tuberculosis BioA enzyme inhibitors, primary screen, biochemical, plate reader, single point, HTS; purified M. tuberculosis BioA enzyme; inhibition, % at 9.99 µM; hit rate 0.096% among 360,000; AID 602481, 2012; in the data active means inhibition above about 40%
Mtb FBA confirm = M. tuberculosis aldolase blockers, biochemical, fluorescence, strain H37Rv, confirmation. purified M. tuberculosis FBA, fluorescence read-out. shares compounds with FBA Mtb inh. inhibition, % at 1 µM. hit rate 78% among 5,600;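 further: 0% = vehicle wells and 100% = reference inhibitor wells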
GDH-TPI counter-2 = GDH-TPI coupling enzyme inhibitors, artefact control for M. tuberculosis FBA inhibitor project, biochemical, fluorescence, high throughput | shares compounds with FBA Mtb inh | GDH-TPI coupled enzyme counterscreen | inhibition, % at 1 µM | hit rate 81% among 5,600; in the data active means inhibition above about 10%
GDH-TPI dose = GDH-TPI coupling enzyme inhibitors, dose response, artefact control for M. tuberculosis FBA inhibitor project, biochemical, fluorescence, IC50 | IC50, µM | GDH-TPI coupled enzyme assay, artifact counterscreen | AID 652145, 2013 | shares compounds with FBA Mtb inh | hit rate 79% among 170; call rule not given here
* marks the source's active call; other numbers are inactive results; i = inactive; / = no result given; + = active, no number. A selection: hits, their analogues and other compounds. The true share with any hit is near 3%. Unless noted, no stated cut-off is given here; in the data, active means inhibition above about 27%; inactive means the rest.

SMILES	FBA Mtb inh	BH1578 lux ind	GDH-TPI counter-1	Mtb BioA inh	Mtb FBA confirm	GDH-TPI counter-2	others
O=C(c1nc2nc(-c3ccc(Cl)cc3)cc(C(F)(F)F)n2n1)N1CCOCC1	33*	3	26	0	121*	94*
CCOC(=O)c1[nH]c2ccc(F)cc2c1NC(=O)c1ccccc1C(=O)O	59*	-1	-2	-6	5	0
O=C(/C=C/c1ccc2c(c1)OCO2)N1CCN(c2ccccc2F)CC1	3	0	18	/	/	/
CCOC(=O)CCc1c(C)c2ccc(OC3CCCCC3=O)c(C)c2oc1=O (stereo unspecified)	23	-1	8	/	/	/
CN(C)C(=O)C[C@@H]1CC[C@H]2[C@@H](COc3ccc(NC(=O)C4CCOCC4)cc3C(=O)N2C)O1	/	/	/	-2	/	/
C[C@H]1CN([C@@H](C)CO)C(=O)c2cc(/C=C/c3ccccc3)cnc2O[C@H]1CN(C)C(=O)c1cccc(F)c1	64*	-1	3	-8	66*	58*
Cc1noc(C)c1S(=O)(=O)Nc1ccc2c(c1)CC(=O)N([C@@H](C)CO)C[C@@H](C)[C@H](CN(C)C(=O)Nc1ccc3c(c1)OCO3)O2	/	/	/	0	/	/
CCn1c(=O)c2cc(C(=O)NCCOC)sc2c2ccccc21	51*	1	21	-1	57*	43*
COc1ccc2nc(C)cc(C(=O)O)c2c1	79*	i	10	-1	11	-7	GDH-TPI dose=2.3*
O=C1c2ccccc2NC(c2ccccc2)N1/N=C/c1ccccc1 (stereo unspecified)	7	0	1	1	/	/
CCOC(=O)c1ccc(NC(=O)c2sc3nc(N4CCOCC4)c4c(c3c2N)CCCC4)cc1	9	i	14	0	/	/
CCCC1=C(C(=O)OCC)C(c2ccco2)C(C#N)=C(N)O1 (stereo unspecified)	57*	i	6	-1	99*	68*
Cc1ccccc1S(=O)(=O)N[C@H]1CC[C@H](CCn2cc(-c3ccccc3)nn2)O[C@@H]1CO	/	/	/	-2	/	/
Cc1ccc2nc(-c3ccc(NC(=O)CN(c4ccccc4C)S(C)(=O)=O)cc3)sc2c1	90*	-1	12	/	+	+
O=C(C[C@H]1CC[C@@H]2[C@H](COC[C@@H](O)CN2C(=O)Nc2ccccc2)O1)NCCCN1CCOCC1	/	/	/	2	/	/
CO[C@@H]1CN(C)C(=O)c2ccc(NC(=O)Cc3ccccc3)cc2OC[C@H](C)N(C(=O)c2ccccc2F)C[C@@H]1C	/	/	/	0	/	/
C[C@H]1CN([C@@H](C)CO)C(=O)c2cc(C#CCN(C)C)cnc2O[C@H]1CN(C)Cc1ccc(F)cc1	/	/	/	-1	/	/
Cc1cccc(Nc2nc3c(s2)CCCC3)c1	-1	i	-2	0	/	/
Cc1noc(C)c1S(=O)(=O)N(C)C[C@@H]1Oc2c(NC(=O)c3nc4ccccc4s3)cccc2C(=O)N([C@@H](C)CO)C[C@@H]1C	/	/	/	-3	/	/
Cc1cc(/C=C2\SC(=O)NC2=O)c(C)n1-c1ccc(N2CCOCC2)cc1	2	-1	17	0	/	/
Cc1cc(=O)n2c3ccccc3n(CC(O)CN3CCOCC3)c2c1C#N (stereo unspecified)	6	0	12	0	/	/
O=C(/C=C/c1ccccc1)NC(=S)Nc1ccccc1	27*	-1	25	-2	6	-1
O=c1[nH]c2cc3c(cc2cc1CN(Cc1nnnn1CC1CCCO1)C1CCCCC1)OCO3 (stereo unspecified)	57*	-1	7	-3	+	+
CN(Cc1nc2ccccc2n1C)S(C)(=O)=O	1	0	9	2	/	/
CS(=O)(=O)Nc1ccc2c(c1)[C@@H]1C[C@@H](CC(=O)NCC(F)(F)F)O[C@@H](CO)[C@@H]1O2	/	/	/	1	/	/
SMILES	FBA Mtb inh	BH1578 lux ind	GDH-TPI counter-1	Mtb BioA inh	Mtb FBA confirm	GDH-TPI counter-2	others
CC(/C=N/n1c(-c2cc(C)[nH]n2)n[nH]c1=S)=C\c1ccco1	-1	i	12	/	/	/
CC(=O)Nc1ccc2c(c1)nc1n2CCN(C(C)c2ccccc2)C1 (stereo unspecified)	69*	i	1	6	83*	72*
COCc1cc(C)nc(NC2CCCCC2)c1C#N	85*	i	11	4	81*	67*
COCC(=O)N1C[C@@H](C)[C@@H](OC)CN(C)C(=O)c2ccc(NC(=O)c3ccc(OC)cc3)cc2OC[C@@H]1C	/	/	/	0	/	/
C[C@H]1CN([C@@H](C)CO)C(=O)c2cc(-c3cccnc3)cnc2O[C@H]1CN(C)C(=O)c1cccc(F)c1	/	/	/	1	/	/
CN(C(=O)COc1ccc2ccc(=O)oc2c1)C1CCS(=O)(=O)C1 (stereo unspecified)	38*	0	20	6	190*	147*
C=CCn1c(-c2cccs2)nc2ccccc21	63*	1	17	0	150*	141*
Cc1nn(Cc2ccccc2)c(C)c1/C=N/NC(=O)c1ccncc1	-5	0	-6	1	/	/
COc1ccc2oc(-c3ccccc3)c(C(=O)N3CCOCC3)c2c1	40*	i	11	0	72*	48*
Fc1ccc2cc(-c3ccccc3)ncc2c1	49*	i	21	-1	88*	71*
CCC(=O)NC(c1cccs1)c1cc(Cl)c2ccccc2c1O (stereo unspecified)	39*	11	-4	-2	116*	80*
CC(=O)N(C)C[C@@H]1Oc2ncc(-c3ccc(C)cc3)cc2C(=O)N([C@@H](C)CO)C[C@H]1C	/	/	/	1	/	/
COc1ccc2sc(-c3ccc(N(C)C)cc3)c(C#Cc3cncn3C)c2c1	108*	0	11	-1	127*	102*
COc1ccc(-c2nc3c(c(=O)[nH]c(=O)n3Cc3ccccc3)n2C)cc1	2	-1	8	/	/	/
Cc1c(O)c2ccccc2n(-c2ccccc2)c1=O	47*	0	16	-2	77*	54*
NC(=O)c1cc(Br)cc2c3c([nH]c12)CCCC3	6	-1	10	1	/	/
CC(C)OCCCn1c(=N)c(C(N)=S)cc2c(=O)n3ccccc3nc21	71*	0	8	0	92*	81*
